# Hit rate of the full screen: of about 5,500 compounds, about 2,000 (36%) were called active. Roughly 18% stayed inconclusive and do not appear here. The list shows a part of the results. A number with no mark means an inactive call. No stated cut-off is given here; in the data, active means normalized growth mostly below about 0.91 (no sharp cut-off); inconclusive means no clear call, values can overlap the other calls; inactive means mostly above about 0.92.
# Assay: chemical genetic growth profiling, strain panel (AID 1159580);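 further: tested at 20 µM; growth read once vehicle control cultures reached saturation at 30 °C; 1 = growth at the plate median or of vehicle wells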
# Details: S. cerevisiae deletion strains, growth OD
structure (smiles),measurement,setting,value
N#CC(C#N)=NNc1cc(C(F)(F)F)ccc1OCC(F)(F)F,normalized growth,"locus YAR019C, strain CDC15, stronger effect = lower value",0.913
same,normalized growth,"locus YBL105C, strain PKC1, stronger effect = lower value",0.927
same,normalized growth,"locus YBR135W, strain CKS1, stronger effect = lower value",0.917
same,normalized growth,"locus YBR136W, strain MEC1, stronger effect = lower value",0.894
same,normalized growth,"locus YBR160W, strain CDC28, stronger effect = lower value",0.906
same,normalized growth,"locus YDL017W, strain CDC7, stronger effect = lower value",0.953
same,normalized growth,"locus YDL028C, strain MPS1, stronger effect = lower value",0.917
same,normalized growth,"locus YDL101C, strain DUN1, stronger effect = lower value",0.911
same,normalized growth,"locus YDL108W, strain KIN28, stronger effect = lower value",0.911
same,normalized growth,"locus YDL132W, strain cdc53, stronger effect = lower value",0.891 (active)
same,normalized growth,"locus YDL214C, strain PRR2, stronger effect = lower value",0.611 (active)
same,normalized growth,"locus YDR052C, strain DBF4, stronger effect = lower value",0.913
same,normalized growth,"locus YDR054C, strain cdc34, stronger effect = lower value",0.893
same,normalized growth,"locus YDR226W, strain ADK1, stronger effect = lower value",0.891 (active)
same,normalized growth,"locus YDR477W, strain SNF1, stronger effect = lower value",0.572 (active)
same,normalized growth,"locus YER123W, strain YCK3, stronger effect = lower value",0.398 (active)
same,normalized growth,"locus YER133W, strain GLC7, stronger effect = lower value",0.459 (active)
same,normalized growth,"locus YFL009W, strain cdc4, stronger effect = lower value",0.919
same,normalized growth,"locus YFL029C, strain CAK1, stronger effect = lower value",0.921
same,normalized growth,"locus YFR003C, strain YPI1, stronger effect = lower value",0.975
same,normalized growth,"locus YFR019W, strain FAB1, stronger effect = lower value",0.691 (active)
same,normalized growth,"locus YFR028C, strain CDC14, stronger effect = lower value",0.912
same,normalized growth,"locus YGR040W, strain KSS1, stronger effect = lower value",0.611 (active)
same,normalized growth,"locus YGR052W, strain FMP48, stronger effect = lower value",0.428 (active)
same,normalized growth,"locus YGR092W, strain DBF2, stronger effect = lower value",0.818
same,normalized growth,"locus YHR030C, strain SLT2, stronger effect = lower value",0.445 (active)
same,normalized growth,"locus YHR079C, strain IRE1, stronger effect = lower value",0.831
same,normalized growth,"locus YHR082C, strain KSP1, stronger effect = lower value",0.543 (active)
same,normalized growth,"locus YHR205W, strain SCH9, stronger effect = lower value",0.814
same,normalized growth,"locus YIL147C, strain SLN1, stronger effect = lower value",0.966
same,normalized growth,"locus YJL095W, strain BCK1, stronger effect = lower value",0.533
same,normalized growth,"locus YJL128C, strain PBS2, stronger effect = lower value",0.888
same,normalized growth,"locus YJL157C, strain FAR1, stronger effect = lower value",0.814
same,normalized growth,"locus YJR016C, strain ILV3, stronger effect = lower value",0.947
same,normalized growth,"locus YJR066W, strain TOR1 (second series), stronger effect = lower value",0.437 (active)
same,normalized growth,"locus YJR066W, strain TOR1, stronger effect = lower value",0.458 (active)
same,normalized growth,"locus YKL048C, strain ELM1, stronger effect = lower value",0.88
same,normalized growth,"locus YKL067W, strain YNK1, stronger effect = lower value",0.739
same,normalized growth,"locus YKL101W, strain HSL1, stronger effect = lower value",0.787
same,normalized growth,"locus YKL193C, strain SDS22, stronger effect = lower value",0.9
same,normalized growth,"locus YKL203C, strain TOR2, stronger effect = lower value",0.71 (active)
same,normalized growth,"locus YLR113W, strain HOG1, stronger effect = lower value",0.32 (active)
same,normalized growth,"locus YLR133W, strain CKI1, stronger effect = lower value",0.868
same,normalized growth,"locus YLR403W, strain SFP1, stronger effect = lower value",0.811
same,normalized growth,"locus YML070W, strain DAK1, stronger effect = lower value",0.623 (active)
same,normalized growth,"locus YMR001C, strain CDC5, stronger effect = lower value",0.9
same,normalized growth,"locus YMR205C, strain PFK2 (second series), stronger effect = lower value",0.889
same,normalized growth,"locus YMR277W, strain FCP1, stronger effect = lower value",0.871 (active)
same,normalized growth,"locus YNL006W, strain LST8, stronger effect = lower value",0.976
same,normalized growth,"locus YNL020C, strain ARK1, stronger effect = lower value",0.917
same,normalized growth,"locus YNL161W, strain CBK1, stronger effect = lower value",0.899
same,normalized growth,"locus YNL183C, strain NPR1, stronger effect = lower value",0.329 (active)
same,normalized growth,"locus YNL207W, strain RIO2, stronger effect = lower value",0.923
same,normalized growth,"locus YNL307C, strain MCK1 (second series), stronger effect = lower value",0.734
same,normalized growth,"locus YOL078W, strain AVO1, stronger effect = lower value",0.904
same,normalized growth,"locus YOL136C, strain PFK27, stronger effect = lower value",0.693
same,normalized growth,"locus YOR061W, strain CKA2, stronger effect = lower value",0.86
same,normalized growth,"locus YOR119C, strain RIO1, stronger effect = lower value",0.45 (active)
same,normalized growth,"locus YOR231W, strain MKK1, stronger effect = lower value",0.782
same,normalized growth,"locus YOR329C, strain SCD5, stronger effect = lower value",0.978
same,normalized growth,"locus YPL031C, strain PHO85, stronger effect = lower value",0.703
same,normalized growth,"locus YPL153C, strain RAD53, stronger effect = lower value",0.679
same,normalized growth,"locus YPL204W, strain HRR25, stronger effect = lower value",0.688
same,normalized growth,"locus YPL209C, strain IPL1, stronger effect = lower value",0.928
same,normalized growth,"locus YPL256C, strain CLN2, stronger effect = lower value",0.33 (active)
same,normalized growth,"locus YPR025C, strain CCL1, stronger effect = lower value",0.923
same,normalized growth,"locus YPR106W, strain ISR1, stronger effect = lower value",0.932
same,normalized growth,"locus YPR111W, strain DBF20, stronger effect = lower value",0.895
same,normalized growth,"strain NNK1, stronger effect = lower value",0.957
same,normalized growth,"strain TSCII, stronger effect = lower value",0.858 (active)

# — PubChem BioAssay AID1159580 (chemical genetic matrix, 2015)
